This passage reports log2 fold change results from the supplement of paper PMC10849652.

Targets with a hit are over-represented here; the source holds about 8,800 in all. About 0.5% of all pairs of compound and target were hits. Values without a mark were called inactive.

UniProt Q9Y5K3, sequence (Q9Y5K3 whole entry, looked up): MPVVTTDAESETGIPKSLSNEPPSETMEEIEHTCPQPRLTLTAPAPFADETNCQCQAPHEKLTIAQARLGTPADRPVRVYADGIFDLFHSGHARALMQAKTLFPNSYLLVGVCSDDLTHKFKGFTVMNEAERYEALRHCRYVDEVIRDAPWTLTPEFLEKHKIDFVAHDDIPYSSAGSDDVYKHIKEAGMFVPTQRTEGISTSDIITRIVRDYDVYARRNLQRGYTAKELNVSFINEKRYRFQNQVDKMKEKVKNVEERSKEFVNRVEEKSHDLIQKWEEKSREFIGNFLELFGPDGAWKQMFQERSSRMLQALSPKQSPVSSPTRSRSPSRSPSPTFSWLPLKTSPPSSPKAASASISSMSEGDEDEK
UniProt O14744, sequence (O14744 whole entry, looked up): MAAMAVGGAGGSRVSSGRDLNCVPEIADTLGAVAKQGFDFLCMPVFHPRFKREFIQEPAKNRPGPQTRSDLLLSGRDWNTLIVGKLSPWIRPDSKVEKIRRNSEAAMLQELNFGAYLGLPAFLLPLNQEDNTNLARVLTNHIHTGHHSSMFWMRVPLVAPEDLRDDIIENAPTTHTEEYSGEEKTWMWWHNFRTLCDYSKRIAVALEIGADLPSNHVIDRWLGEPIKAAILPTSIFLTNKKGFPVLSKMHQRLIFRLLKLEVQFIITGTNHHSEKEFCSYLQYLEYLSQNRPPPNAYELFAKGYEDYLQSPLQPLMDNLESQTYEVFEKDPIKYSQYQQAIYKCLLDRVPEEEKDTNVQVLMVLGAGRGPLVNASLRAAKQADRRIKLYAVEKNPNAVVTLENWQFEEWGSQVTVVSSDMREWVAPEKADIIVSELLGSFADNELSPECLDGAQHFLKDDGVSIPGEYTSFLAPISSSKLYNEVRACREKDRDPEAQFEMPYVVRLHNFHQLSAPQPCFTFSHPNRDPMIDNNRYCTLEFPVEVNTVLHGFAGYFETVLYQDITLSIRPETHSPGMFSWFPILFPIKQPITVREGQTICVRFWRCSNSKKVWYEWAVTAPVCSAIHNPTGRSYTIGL
UniProt Q96C36, sequence (Q96C36 whole entry, looked up): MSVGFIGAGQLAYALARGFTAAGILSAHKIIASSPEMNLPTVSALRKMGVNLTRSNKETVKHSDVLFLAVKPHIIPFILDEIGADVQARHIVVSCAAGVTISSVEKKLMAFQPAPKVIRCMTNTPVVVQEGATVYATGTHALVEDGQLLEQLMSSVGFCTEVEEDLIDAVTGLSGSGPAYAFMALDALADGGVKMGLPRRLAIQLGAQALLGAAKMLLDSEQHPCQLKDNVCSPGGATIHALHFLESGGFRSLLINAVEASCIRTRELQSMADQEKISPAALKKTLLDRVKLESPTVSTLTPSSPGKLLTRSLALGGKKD
UniProt Q8NA72, sequence (Q8NA72 whole entry, looked up): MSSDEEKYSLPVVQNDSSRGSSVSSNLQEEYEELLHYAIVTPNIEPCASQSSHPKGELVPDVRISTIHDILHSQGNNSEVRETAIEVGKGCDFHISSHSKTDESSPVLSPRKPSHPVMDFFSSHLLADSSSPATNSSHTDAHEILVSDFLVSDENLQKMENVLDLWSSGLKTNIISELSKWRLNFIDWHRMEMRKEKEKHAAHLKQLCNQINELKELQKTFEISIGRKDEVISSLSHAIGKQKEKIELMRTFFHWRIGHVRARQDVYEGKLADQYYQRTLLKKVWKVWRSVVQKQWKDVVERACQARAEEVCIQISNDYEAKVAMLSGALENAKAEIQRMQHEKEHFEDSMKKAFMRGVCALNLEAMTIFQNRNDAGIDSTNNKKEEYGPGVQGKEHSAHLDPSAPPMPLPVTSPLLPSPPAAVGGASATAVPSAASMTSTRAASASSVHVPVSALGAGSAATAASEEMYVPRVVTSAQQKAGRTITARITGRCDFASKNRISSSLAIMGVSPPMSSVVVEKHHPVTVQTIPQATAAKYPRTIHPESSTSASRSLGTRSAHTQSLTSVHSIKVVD
UniProt P14314, sequence (P14314 whole entry, looked up): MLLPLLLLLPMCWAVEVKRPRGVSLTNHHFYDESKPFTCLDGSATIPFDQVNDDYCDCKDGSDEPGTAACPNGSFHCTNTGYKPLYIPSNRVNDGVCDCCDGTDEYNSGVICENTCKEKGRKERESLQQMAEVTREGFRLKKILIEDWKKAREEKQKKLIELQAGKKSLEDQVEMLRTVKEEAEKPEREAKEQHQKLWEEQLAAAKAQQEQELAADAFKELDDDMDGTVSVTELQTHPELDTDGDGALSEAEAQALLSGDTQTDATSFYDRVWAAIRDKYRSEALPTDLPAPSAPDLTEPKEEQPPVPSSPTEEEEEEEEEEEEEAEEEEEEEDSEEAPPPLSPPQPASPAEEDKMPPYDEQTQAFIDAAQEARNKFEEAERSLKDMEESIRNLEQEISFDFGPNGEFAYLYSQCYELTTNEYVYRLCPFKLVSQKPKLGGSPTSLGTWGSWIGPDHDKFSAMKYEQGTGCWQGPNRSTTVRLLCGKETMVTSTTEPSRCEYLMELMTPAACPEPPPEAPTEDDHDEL
UniProt O00408, sequence (O00408 whole entry, looked up): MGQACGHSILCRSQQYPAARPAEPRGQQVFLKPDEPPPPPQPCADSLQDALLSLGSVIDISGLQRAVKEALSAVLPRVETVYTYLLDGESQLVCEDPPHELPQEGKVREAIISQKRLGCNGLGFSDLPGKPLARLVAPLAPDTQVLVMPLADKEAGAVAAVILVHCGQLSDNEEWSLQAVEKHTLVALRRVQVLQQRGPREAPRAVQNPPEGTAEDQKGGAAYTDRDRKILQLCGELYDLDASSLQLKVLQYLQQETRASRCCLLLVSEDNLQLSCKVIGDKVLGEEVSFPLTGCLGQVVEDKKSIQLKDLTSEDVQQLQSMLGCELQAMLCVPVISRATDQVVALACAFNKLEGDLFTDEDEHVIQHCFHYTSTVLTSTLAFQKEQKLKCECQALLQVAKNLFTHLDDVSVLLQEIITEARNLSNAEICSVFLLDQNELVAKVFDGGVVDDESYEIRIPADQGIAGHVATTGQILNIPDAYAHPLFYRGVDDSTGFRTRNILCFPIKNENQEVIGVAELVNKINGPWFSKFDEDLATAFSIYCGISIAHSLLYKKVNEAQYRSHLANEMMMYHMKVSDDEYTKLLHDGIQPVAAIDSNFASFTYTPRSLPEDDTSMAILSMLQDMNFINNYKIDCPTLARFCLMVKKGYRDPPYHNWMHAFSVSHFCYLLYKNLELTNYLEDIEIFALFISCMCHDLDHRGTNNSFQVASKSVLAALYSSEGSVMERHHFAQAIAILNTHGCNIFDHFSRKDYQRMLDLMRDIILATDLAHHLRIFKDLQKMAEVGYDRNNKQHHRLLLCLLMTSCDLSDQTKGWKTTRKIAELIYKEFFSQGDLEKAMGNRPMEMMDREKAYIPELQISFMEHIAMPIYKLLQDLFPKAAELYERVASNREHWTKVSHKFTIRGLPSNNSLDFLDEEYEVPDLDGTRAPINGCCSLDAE
UniProt Q93096, sequence (Q93096 whole entry, looked up): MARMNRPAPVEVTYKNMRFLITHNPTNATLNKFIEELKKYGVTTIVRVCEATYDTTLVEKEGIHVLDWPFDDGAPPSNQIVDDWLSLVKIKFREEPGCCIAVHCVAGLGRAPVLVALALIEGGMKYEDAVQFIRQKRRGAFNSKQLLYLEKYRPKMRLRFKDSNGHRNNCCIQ
UniProt Q15054, sequence (Q15054 whole entry, looked up): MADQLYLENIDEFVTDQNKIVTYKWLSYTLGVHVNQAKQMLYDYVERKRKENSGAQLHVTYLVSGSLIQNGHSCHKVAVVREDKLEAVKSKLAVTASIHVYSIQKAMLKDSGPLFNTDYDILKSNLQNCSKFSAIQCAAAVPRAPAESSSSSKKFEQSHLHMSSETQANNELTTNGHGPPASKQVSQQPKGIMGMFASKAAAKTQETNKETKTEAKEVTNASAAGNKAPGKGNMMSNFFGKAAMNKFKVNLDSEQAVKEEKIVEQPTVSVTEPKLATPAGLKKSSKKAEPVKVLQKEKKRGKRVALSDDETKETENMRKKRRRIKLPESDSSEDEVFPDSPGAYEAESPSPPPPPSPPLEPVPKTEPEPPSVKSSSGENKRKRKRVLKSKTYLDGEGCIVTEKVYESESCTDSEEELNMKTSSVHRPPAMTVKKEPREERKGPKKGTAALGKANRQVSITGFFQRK
UniProt Q8N8N7, sequence (Q8N8N7 whole entry, looked up): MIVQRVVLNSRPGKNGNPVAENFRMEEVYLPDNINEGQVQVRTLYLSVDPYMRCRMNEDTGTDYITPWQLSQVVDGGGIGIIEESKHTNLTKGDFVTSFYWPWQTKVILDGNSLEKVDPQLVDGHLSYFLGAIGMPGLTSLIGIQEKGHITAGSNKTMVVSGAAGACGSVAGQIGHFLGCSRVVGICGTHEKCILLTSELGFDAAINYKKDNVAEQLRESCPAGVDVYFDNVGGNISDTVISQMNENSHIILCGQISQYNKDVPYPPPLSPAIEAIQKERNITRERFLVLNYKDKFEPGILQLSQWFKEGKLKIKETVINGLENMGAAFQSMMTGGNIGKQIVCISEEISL
UniProt Q9HBH1, sequence (Q9HBH1 whole entry, looked up): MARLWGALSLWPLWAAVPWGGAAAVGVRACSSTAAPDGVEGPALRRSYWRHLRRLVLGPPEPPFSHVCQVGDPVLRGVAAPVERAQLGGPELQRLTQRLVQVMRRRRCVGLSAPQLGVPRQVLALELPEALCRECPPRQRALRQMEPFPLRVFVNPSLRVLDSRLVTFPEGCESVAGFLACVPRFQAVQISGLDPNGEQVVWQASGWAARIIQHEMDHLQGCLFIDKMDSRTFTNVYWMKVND

Compound in the assay: COc1cc2ncnc(Nc3ccc(F)c(Cl)c3)c2cc1OCCCN1CCOCC1 [gefitinib]
In words: log2 fold change, soluble protein after heating vs DMSO (PISA); higher = thermal stabilisation; K562 lysate, 10 uM; active = over 0.2 and 3.5 SD of the protein, either way, in both replicates (recomputed). The method, boiled down:
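Soluble protein was defined as the supernatant remaining after 21,000xg for 90 min, following pooling of heated aliquots and adjustment to 0.5% NP-40 at 4°C. Before that, crude K562 extract at 1 mg/mL protein in PBS pH 7.4 with 1 mM MgCl2 was treated with 10 μM compound for 30 min and heated for 3 min across 48°C-58°C. Quantification used TMTpro 16plex LC-MS/MS with channel sums equalised, and values are log-two fold changes in thermal stability relative to solvent controls from duplicates.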
For PHACTR4 isoform 2 (UniProt Q8IZ21), the log2 fold change was -0.022. In the case of PTGR2 (UniProt Q8N8N7), the log2 fold change was -0.007. For PRMT5 (UniProt O14744), the log2 fold change was -0.023. In the case of PCYT1B (UniProt Q9Y5K3), the log2 fold change is 0.033. Take POC5 (UniProt Q8NA72): the log2 fold change is 0.042.

In the case of PFKP (UniProt Q01813), the log2 fold change is -0.006. As for PDF (UniProt Q9HBH1), the log2 fold change is -0.064.

As for PYCR2 (UniProt Q96C36), the log2 fold change is -0.005. Next, PDE2A (UniProt O00408): -0.01; PRKACA (UniProt P17612): -0.01. Next, PTPN2 (UniProt P17706): -0.006; PPFIA2 (UniProt O75334): 0.057. Regarding PTP4A1 (UniProt Q93096), the log2 fold change was 0.049. Take PDXDC1 (UniProt Q6P996): the log2 fold change is 0.032. PRKCSH isoform 2 (UniProt P14314): the log2 fold change is 0.092. Take POLD3 (UniProt Q15054): the log2 fold change is -0.018.
